Laboratory results published in PubChem BioAssay (NCATS).
Several values for one entry are separate records, joined by “and”; a condition that tells them apart may be missing. Identical values can stand only once. Inconclusive results are not listed. Activity calls are given as the source filed them. Calls come from the whole dose curve; as a rule, active = well fitted curve in the direction sought with a large enough effect; inconclusive = small, poorly fitted or top-dose-only effect, or another doubt; inactive = no such curve, though single readings can be large; an effect the other way counts as inactive or inconclusive.
Potency is the fitted concentration of half-maximal effect.

Target: N-terminal Xaa-Pro-Lys N-methyltransferase 1 (Homo sapiens) (UniProt Q9BV86)
Sequence (Q9BV86 whole entry, looked up): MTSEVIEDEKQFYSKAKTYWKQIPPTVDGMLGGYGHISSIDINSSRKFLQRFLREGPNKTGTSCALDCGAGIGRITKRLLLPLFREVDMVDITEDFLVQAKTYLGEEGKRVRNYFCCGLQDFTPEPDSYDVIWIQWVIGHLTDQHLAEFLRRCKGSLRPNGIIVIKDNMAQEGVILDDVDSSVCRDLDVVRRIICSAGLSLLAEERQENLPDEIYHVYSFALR
Assay: Confirmatory qHTS for Inhibitors of N-terminal methyltransferase 1 (NTMT1): MTaseGlo Assay (AID 1645874); note: nearly all actives have a fitted effect of over 65% in size
Details: NTMT1 enzyme, MTase-Glo SAH luminescence; series mostly up to 100 µM
In short: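 Inhibition was derived from luminescence after SAH-to-ATP conversion, scaled between no-enzyme and DMSO wells, then fitted by 4-parameter Hill. Conditions: 125 nM NTMT1, 100 uM SAM, 1 uM SPKRIA, 30 min RT.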
For `O=C(Nc1ccccc1)c1ccc(Nc2nnc(-c3ccc(O)cc3)c3ccccc23)cc1`, the Potency was “inactive”.
With `Cc1[nH]c(/C=C2\C(=O)Nc3cc(-c4ccccc4)ccc32)c(C)c1CCC(=O)O` the Potency was 49.4 µM (active).
With `COc1cccc(OCCCN)c1-c1cc(Nc2cnc(C#N)cn2)n[nH]1` the Potency was 50.1 µM (active) and 21.8 µM (active).
For `COc1cc2c(Nc3cc(F)c(Cl)c(Cl)c3)ncnc2cc1OCC1CCCN(C)CCC1`, the Potency was 31.6 µM (active).
In the case of `NCCOc1cc(C(=O)Nc2cc(OCCN)c3ccccc3n2)nc(C(=O)Nc2cc(OCCN)c3ccccc3n2)c1`, the Potency is reported as 43.5 µM (active).
With `COc1ccc2nc(-c3cc(OC)c(OC)c(OC)c3)cc(C(=O)NCC(=O)Nc3ccc(C(C)=O)cc3)c2c1` the Potency was “inactive”.
In the case of `O=S(=O)(Cc1ccccc1)Nc1ccc(-c2ccc3c(cnn3-c3ccc(F)cc3)c2)c(C(F)(F)F)c1`, the Potency is reported as “inactive”.
In the case of `CN(C)C(=O)Nc1cc(-c2ccccc2)ccc1N(C)C`, the Potency is reported as “inactive”.

Test system: not listed separately
Assay: Primary qHTS for inhibitors of nuclear receptor binding SET domain protein 2 (NSD2) in an isogenic RCH-ACV NSD2 p.E1099K mutant (9B) (AID 1645876); note: nearly all actives have a fitted effect of over 70% in size
Details: RCH-ACV NSD2 E1099K (9B) viability, CellTiter-Glo, 72 h; series mostly up to 44.9 µM
For `CCO[C@H]1CN(C2CCC(O)(c3ccc4c(c3)OCO4)CC2)C[C@@H]1NC(=O)CNC(=O)c1cccc(C(F)(F)F)c1` (stereo not given in full), the Potency was “inactive”.
In the case of `CCOc1ccc(S(=O)(=O)N2CCCCCC2)c2ccccc12`, the Potency is reported as “inactive”.
In the case of `N#Cc1cc(-c2ccnc(Nc3ccc(N4CCOCC4)cc3)n2)ccc1OC1CCOCC1`, the Potency is reported as 1.45 µM (active).
For `Nc1nccc(-c2c(-c3ccc(F)cc3)ncn2C2CCCCC2)n1`, the Potency was 9.16 µM (active) and 11.8 µM (active).
With `Oc1cccc(C2NC(=S)Nc3cccc(F)c32)c1` (stereo not given) the Potency was 3.65 µM (active).
With `Cc1[nH]c(/C=C2\C(=O)Nc3cc(-c4ccccc4)ccc32)c(C)c1CCC(=O)O` the Potency was 23 µM (active).
With `CC(C)S(=O)(=O)c1ccc2nccc(Nc3ccc4scnc4c3)c2c1` the Potency was 9.34 µM (active).
In the case of `CC(C)c1ccc(-c2cc(=O)c3ccccc3o2)cc1`, the Potency is reported as 23 µM (active).
With `COc1cccc(OCCCN)c1-c1cc(Nc2cnc(C#N)cn2)n[nH]1` the Potency was 0.0103 µM (active).
In the case of `Cc1c(NC(=O)c2cc3c(s2)CCCC3)cccc1-c1cn(C)c(=O)c(Nc2ccc(C3C(=O)N(C)CCN3C)cc2)n1` (stereo not given), the Potency is reported as 12.9 µM (active).
With `COCC(=O)NC/C=C/c1ccc2ncnc(Nc3ccc(Oc4ccc(C)nc4)c(C)c3)c2c1` the Potency was 20.5 µM (active).
In the case of `O=c1cc(N2CCN(c3cccc(C(F)(F)F)c3)CC2)[nH]c(=O)n1C1CCCCC1`, the Potency is reported as “inactive”.
With `COc1cc2ncnc(Oc3ccc(CC(=O)Nc4cnn(C(C)C)c4)cc3)c2cc1OC` the Potency was 16.3 µM (active).
For `CN(C)C(=O)Nc1cccc(-c2ccc(N(C)C)cc2)c1`, the Potency was “inactive”.
With `CC(C)[C@@H](c1ccc(C(F)(F)F)cc1CN(Cc1cc(C(F)(F)F)cc(C(F)(F)F)c1)c1nnn(C)n1)N1CCC(C(=O)O)CC1` the Potency was 25.8 µM (active).
For `COc1cc(-c2cn(C3CCc4c(F)cccc4N(CC(F)(F)F)C3=O)nn2)ccc1-n1cnc(C)c1` (stereo not given), the Potency was 18.3 µM (active).
In the case of `COc1cc(F)c(C(C)C)cc1-c1ccc(C(F)(F)F)cc1CN1C(=O)OC(c2cc(C(F)(F)F)cc(C(F)(F)F)c2)C1C` (stereo not given), the Potency is reported as “inactive”.
For `CCCc1cc(C)n(C)c(=O)c1CN(C)C(=O)c1cc(-c2ccc(N3CCN(C(C)C)CC3)nc2)cc2c1cnn2C(C)C`, the Potency was “inactive”.
In the case of `O=C(Nc1ccc(C(O)(C(F)(F)F)C(F)(F)F)cc1)c1ccc(C(F)(F)F)cc1`, the Potency is reported as 5.78 µM (active).
With `COc1cc2c(Nc3cc(F)c(Cl)c(Cl)c3)ncnc2cc1OCC1CCCN(C)CCC1` the Potency was 3.25 µM (active).
For `N#Cc1ccc2ncnc(NCCc3ccccc3)c2c1`, the Potency was 6.49 µM (active).
With `Nc1cccc(CNC(=O)c2ccc(Oc3ccc(OCc4cccc(F)c4)cc3)nc2)c1` the Potency was 11.5 µM (active).
For `COc1ccc(-c2csc(NC(=O)[C@H]3CCCCN3S(=O)(=O)c3ccc(C)cc3)n2)cc1`, the Potency was 18.3 µM (active).
In the case of `NCCOc1cc(C(=O)Nc2cc(OCCN)c3ccccc3n2)nc(C(=O)Nc2cc(OCCN)c3ccccc3n2)c1`, the Potency is reported as 4.09 µM (active) and 7.42 µM (active).
In the case of `COc1ccc2nc(-c3cc(OC)c(OC)c(OC)c3)cc(C(=O)NCC(=O)Nc3ccc(C(C)=O)cc3)c2c1`, the Potency is reported as 12.9 µM (active).
With `CC(C)NC(=O)COc1cccc(-c2nc(Nc3ccc4[nH]ncc4c3)c3ccccc3n2)c1` the Potency was 7.42 µM (active).
With `CC(=O)N1CCN(CCOc2ccc(C3CCN(C4=Nn5c(nnc5C(F)(F)F)CC4)CC3)cc2)CC1` the Potency was 5.15 µM (active).
For `Nc1ncnc2c1c(-c1ccc(Oc3ccccc3)cc1)nn2[C@@H]1CCCNC1`, the Potency was 1.63 µM (active).
In the case of `O=S(=O)(Cc1ccccc1)Nc1ccc(-c2ccc3c(cnn3-c3ccc(F)cc3)c2)c(C(F)(F)F)c1`, the Potency is reported as 18.3 µM (active).
In the case of `CCN(c1cc(-c2ccc(CN3CCOCC3)cc2)cc(C(=O)NCc2c(C)cc(C)[nH]c2=O)c1C)C1CCOCC1`, the Potency is reported as “inactive”.

Test system: not listed separately
Assay: Primary qHTS for inhibitors of nuclear receptor binding SET domain protein 2 (NSD2) in an RCH-ACV wild type WT cells (2C) (AID 1645877); note: nearly all actives have a fitted effect of over 70% in size
Details: RCH-ACV (leukaemia line) NSD2 WT (2C) viability, CellTiter-Glo, 72 h; series mostly up to 44.9 µM
In the case of `CCOc1ccc(S(=O)(=O)N2CCCCCC2)c2ccccc12`, the Potency is reported as “inactive”.
In the case of `Nc1nccc(-c2c(-c3ccc(F)cc3)ncn2C2CCCCC2)n1`, the Potency is reported as 14.5 µM (active) and 10.5 µM (active).
With `Oc1cccc(C2NC(=S)Nc3cccc(F)c32)c1` (stereo not given) the Potency was 4.09 µM (active).
With `Cc1[nH]c(/C=C2\C(=O)Nc3cc(-c4ccccc4)ccc32)c(C)c1CCC(=O)O` the Potency was 23 µM (active).
For `CC(C)S(=O)(=O)c1ccc2nccc(Nc3ccc4scnc4c3)c2c1`, the Potency was 10.5 µM (active).
In the case of `COc1cccc(OCCCN)c1-c1cc(Nc2cnc(C#N)cn2)n[nH]1`, the Potency is reported as 0.0103 µM (active).
In the case of `COCC(=O)NC/C=C/c1ccc2ncnc(Nc3ccc(Oc4ccc(C)nc4)c(C)c3)c2c1`, the Potency is reported as 16.3 µM (active).
For `CN(C)C(=O)Nc1cccc(-c2ccc(N(C)C)cc2)c1`, the Potency was “inactive”.
For `COc1cc(F)c(C(C)C)cc1-c1ccc(C(F)(F)F)cc1CN1C(=O)OC(c2cc(C(F)(F)F)cc(C(F)(F)F)c2)C1C` (stereo not given), the Potency was “inactive”.
In the case of `O=C(Nc1ccc(C(O)(C(F)(F)F)C(F)(F)F)cc1)c1ccc(C(F)(F)F)cc1`, the Potency is reported as 5.78 µM (active).
For `COc1cc2c(Nc3cc(F)c(Cl)c(Cl)c3)ncnc2cc1OCC1CCCN(C)CCC1`, the Potency was 5.15 µM (active).
In the case of `N#Cc1ccc2ncnc(NCCc3ccccc3)c2c1`, the Potency is reported as 4.09 µM (active).
For `NCCOc1cc(C(=O)Nc2cc(OCCN)c3ccccc3n2)nc(C(=O)Nc2cc(OCCN)c3ccccc3n2)c1`, the Potency was 5.78 µM (active) and 8.33 µM (active).
In the case of `CC(=O)N1CCN(CCOc2ccc(C3CCN(C4=Nn5c(nnc5C(F)(F)F)CC4)CC3)cc2)CC1`, the Potency is reported as 6.49 µM (active).
With `Nc1ncnc2c1c(-c1ccc(Oc3ccccc3)cc1)nn2[C@@H]1CCCNC1` the Potency was 2.3 µM (active).
In the case of `O=S(=O)(Cc1ccccc1)Nc1ccc(-c2ccc3c(cnn3-c3ccc(F)cc3)c2)c(C(F)(F)F)c1`, the Potency is reported as 0.183 µM (active).
For `CN(C)C(=O)Nc1cc(-c2ccccc2)ccc1N(C)C`, the Potency was “inactive”.
